PubChem BioAssay (EPA / NIEHS)
Calls of active or inactive are those of the source. Rule for the calls: active = hit-call score of the fitted dose curve at least 0.9, where 1 is the maximum; inactive = score below 0.9.

What was measured:
[1] = APR_HepG2_MitoMembPot_72hr: Apredica 72-hour HepG2 Assay for Mitochondrial Membrane Potential (AID 2282917); details: imaging, actives raise or lower the signal
Method in brief: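 Membrane potential read by MitoTracker Red CMXRos (250 nM, 30 min, pre-fixation) fluorescence imaging of HepG2 after 72 hr exposure. Ten concentrations, 0.39–200 uM, duplicate wells, 0.5% DMSO; fitted in both directions against DMSO baseline.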

[2] = APR_HepG2_MitoticArrest_72hr: Apredica 72-hour HepG2 Assay for Mitotic Arrest (AID 2282918); details: high-content imaging, actives raise or lower the signal
Method in brief: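 High-content imaging of fixed human HepG2 cells after 72 h compound exposure (0.39–200 uM, duplicates, 0.5% DMSO); mitotic arrest scored from phospho-histone H3 and nuclear Hoechst staining relative to DMSO.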

[3] = APR_HepG2_MicrotubuleCSK_72hr: Apredica 72-hour HepG2 Assay for Microtubule CSK Stabilty (AID 2282919); details: HepG2 microtubule cytoskeleton, high-content imaging, actives raise or lower the signal
Method in brief: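 High-content imaging of alpha-tubulin staining in fixed HepG2 cells after 72 hr treatment with ten concentrations from 0.39 to 200 uM (0.5% DMSO). Fitting was bidirectional against DMSO; taxol served as positive control.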

[4] = APR_HepG2_P-H2AX_24hr: Apredica 24-hour HepG2 Assay for H2AX Phosphorylation (AID 2282920); details: high-content imaging, actives raise or lower the signal
Method in brief: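 High-content imaging of phospho-histone H2A.x immunofluorescence, nuclei counterstained with Hoechst 33342, in fixed HepG2 cells. Compounds ran 0.39–200 uM in duplicate for 24 h, final DMSO 0.5%. Signal change fitted both directions against DMSO.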

[5] = APR_HepG2_StressKinase_72hr: Apredica 72-hour HepG2 Assay for Stress Kinase (AID 2282921); details: HepG2 stress kinase (phospho-c-Jun) imaging, actives raise or lower the signal
Method in brief: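 Stress kinase signal reflects nuclear phospho-c-Jun staining in fixed, permeabilized cells exposed 72 h to compound at 0.39–200 uM; DMSO-normalized, fitted for increases or decreases.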

[6] = APR_HepG2_StressKinase_24hr: Apredica 24-hour HepG2 Assay for Stress Kinase (AID 2282922); details: HepG2 stress kinase (phospho-c-Jun) imaging, actives raise or lower the signal
Method in brief: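 High-content imaging of phospho-c-Jun immunofluorescence in fixed, permeabilized HepG2 cells after 24 h dosing. Ten concentrations, 0.39 to 200 uM, run in duplicate at 0.5% v/v DMSO; gain or loss of signal versus DMSO.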

[7] = APR_HepG2_MitoMass_72hr: Apredica 72-hour HepG2 Assay for Mitochondrial Mass (AID 2282924); details: high-content imaging, actives raise or lower the signal;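 note: MitoTracker Red CMXRos stain intensity per cell imaged as mitochondrial mass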
Method in brief: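 Readout is imaged MitoTracker Red (250 nM, 30 min, pre-fixation) signal, fitted bidirectionally against DMSO baseline. Human HepG2 liver cells received compound 0.39–200 uM in duplicate for 72 hr, final DMSO 0.5%.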

[8] = APR_HepG2_NuclearSize_72hr: Apredica 72-hour HepG2 Assay for Nuclear Size (AID 2282925); details: high-content imaging, actives raise or lower the signal
Method in brief: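 Nuclear size was read by high-content imaging of Hoechst 33342 stain after formaldehyde fixation. Compounds ran 72 h on HepG2 at 0.39 to 200 uM, with final DMSO 0.5% v/v. Curves fitted both directions relative to DMSO control.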

[9] = APR_HepG2_p53Act_72hr: Apredica 72-hour HepG2 Assay for p53 Activation (AID 2282923); details: high-content imaging, actives raise or lower the signal;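 note: average cellular p53 protein immunofluorescence intensity in HepG2 cells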
Method in brief: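 Fixed-cell p53 staining (sheep primary, Cy5 secondary) measured by fluorescence imaging following 72 hr treatment at 0.39–200 uM in 0.5% DMSO; DMSO served as negative control and baseline.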

SMILES | outcome [1] | AC50 [2] | outcome [3] | outcome [4] | outcome [5] | outcome [6] | outcome [7] | outcome [8] | outcome [2] | outcome [9] | AC50 [5] | AC50 [9] | AC50 [7] | AC50 [4] | AC50 [8]
CCCOc1ccc(S(=O)(=O)N2CCN(CC)CC2)cc1-c1nc2c(CC)n(Cc3ccccn3)nc2c(=O)[nH]1 | inactive | 90.2 µM (active) | inactive | inactive | inactive | inactive | inactive | inactive | – | – | – | – | – | – | –
OCC(CO)(CO)CO | inactive | – | inactive | inactive | inactive | inactive | inactive | inactive | inactive | – | – | – | – | – | –
CCCCOC(=O)c1ccccc1 | inactive | – | inactive | inactive | inactive | inactive | inactive | inactive | inactive | inactive | – | – | – | – | –
CCCCCCCC1CCC(=O)O1 (configuration not stated) | inactive | – | – | inactive | inactive | inactive | inactive | – | inactive | inactive | – | – | – | – | –
CCCc1ccccc1 | inactive | – | inactive | inactive | inactive | inactive | inactive | inactive | inactive | inactive | – | – | – | – | –
O=C(NO)C1(NS(=O)(=O)c2ccc(Oc3ccc(F)cc3)cc2)CCOCC1 | inactive | – | inactive | inactive | inactive | inactive | inactive | inactive | inactive | – | – | – | – | – | –
CCc1ccc(O)c(C(C)(C)C)c1 | inactive | 81.3 µM (active) | inactive | inactive | – | inactive | inactive | inactive | – | – | 84.8 µM (active) | 71.6 µM (active) | – | – | –
C[C@@H](Oc1ccc(CNC(=O)c2cccnc2Oc2ccc3c(c2)OCO3)c(F)c1)C(=O)O | inactive | – | inactive | inactive | inactive | inactive | inactive | inactive | inactive | – | – | – | – | – | –
O=c1[nH]cnc2c1ncn2[C@H]1CC[C@@H](CO)O1 | inactive | – | inactive | inactive | inactive | inactive | inactive | inactive | inactive | – | – | – | – | – | –
c1ccc2c(c1)-c1cccc3c1c-2cc1ccccc13 | inactive | – | inactive | inactive | inactive | inactive | – | inactive | inactive | – | – | – | 39.1 nM (active) | – | –
CCCCCCCC/C=C\CCCCCCCC(=O)OC[C@@H](O)[C@H]1OC[C@H](O)[C@H]1O | inactive | – | inactive | inactive | inactive | inactive | inactive | inactive | inactive | inactive | – | – | – | – | –
Nc1ccn([C@@H]2O[C@H](CO)[C@@H](O)[C@@H]2O)c(=O)n1 | inactive | 0.177 µM (active) | inactive | – | inactive | inactive | inactive | – | – | – | – | – | – | 97.9 nM (active) | 39.4 nM (active)
CC1(C)C(=O)N(Cl)C(=O)N1Cl | – | – | – | inactive | inactive | inactive | – | inactive | – | inactive | – | – | – | – | –
CCCCCCCCCC | inactive | – | inactive | inactive | inactive | inactive | inactive | inactive | inactive | inactive | – | – | – | – | –
CC[C@H](C)C(=O)O[C@H]1C[C@H](O)C=C2C=C[C@H](C)[C@H](CC[C@@H](O)C[C@@H](O)CC(=O)O)[C@H]21 | inactive | – | inactive | inactive | inactive | inactive | inactive | inactive | inactive | – | – | – | – | – | –
CC(=O)c1ccccc1 | inactive | – | inactive | inactive | inactive | inactive | inactive | inactive | inactive | inactive | – | – | – | – | –
CCCCCCCCN(C)C | inactive | – | inactive | inactive | inactive | inactive | inactive | inactive | inactive | inactive | – | – | – | – | –
OC[C@H]1O[C@@H]2O[C@H]3[C@H](O)[C@@H](O)[C@@H](O[C@H]4[C@H](O)[C@@H](O)[C@@H](O[C@H]5[C@H](O)[C@@H](O)[C@@H](O[C@H]6[C@H](O)[C@@H](O)[C@@H](O[C@H]7[C@H](O)[C@@H](O)[C@@H](O[C@H]1[C@H](O)[C@H]2O)O[C@@H]7CO)O[C@@H]6CO)O[C@@H]5CO)O[C@@H]4CO)O[C@@H]3CO | inactive | – | inactive | inactive | inactive | inactive | inactive | inactive | inactive | – | – | – | – | – | –
